Compounds with a hit are over-represented: about 5.4% of the library has one in this group of screens.
Gal4-VP16 FLuc = VP16 counterscreen qHTS for inhibitors of ROR gamma transcriptional activity; Drosophila S2 Gal4-VP16 UAS-luciferase, luminescence, 20 h; Potency, µM (titrated, usually from 53.6 µM), for inactives: at the top dose activity, negative = inhibition, most hits filed as inhibitors; 310,000 compounds, 3.5% hits;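 also: Gal4-VP16 expression switched on by copper sulfate through the metallothionein promoter; potency is read from the fitted curve at half-maximal effect; % is scaled to controls: 0 for no effect and ±100 for the full control effect; nearly all actives have a fitted effect of over 50% in size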
Six1-Eya2 blk = qHTS Assay for Inhibitors of the Six1/Eya2 Interaction; activity change, % (test concentration not listed); AlphaScreen GST-Six1/His-Eya2 binding, biochemical; active compounds read low; 360,000 compounds, 0.56% hits; Homeobox protein SIX1 (Homo sapiens) + Protein phosphatase EYA2 (Homo sapiens), …; in the data active = activity change below about -65%; inconclusive = mostly about -30% to -63%; also: % is scaled to controls: 0 for no effect and ±100 for the full control effect
Target sequence (O00167 whole entry, looked up): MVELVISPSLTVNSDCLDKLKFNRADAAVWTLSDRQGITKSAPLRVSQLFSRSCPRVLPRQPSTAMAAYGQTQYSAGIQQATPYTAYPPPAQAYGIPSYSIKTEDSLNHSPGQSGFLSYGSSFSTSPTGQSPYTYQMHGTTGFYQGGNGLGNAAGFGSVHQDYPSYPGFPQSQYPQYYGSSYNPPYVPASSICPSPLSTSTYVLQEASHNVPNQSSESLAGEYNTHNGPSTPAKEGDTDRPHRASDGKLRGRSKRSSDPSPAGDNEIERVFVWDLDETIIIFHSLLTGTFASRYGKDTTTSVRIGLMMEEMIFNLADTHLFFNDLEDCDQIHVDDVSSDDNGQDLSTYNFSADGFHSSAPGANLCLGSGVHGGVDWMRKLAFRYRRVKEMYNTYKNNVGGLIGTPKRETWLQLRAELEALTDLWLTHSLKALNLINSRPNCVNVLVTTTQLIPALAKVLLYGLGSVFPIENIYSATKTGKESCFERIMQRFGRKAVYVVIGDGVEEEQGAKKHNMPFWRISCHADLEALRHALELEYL
Target sequence (Q15475 whole entry, looked up): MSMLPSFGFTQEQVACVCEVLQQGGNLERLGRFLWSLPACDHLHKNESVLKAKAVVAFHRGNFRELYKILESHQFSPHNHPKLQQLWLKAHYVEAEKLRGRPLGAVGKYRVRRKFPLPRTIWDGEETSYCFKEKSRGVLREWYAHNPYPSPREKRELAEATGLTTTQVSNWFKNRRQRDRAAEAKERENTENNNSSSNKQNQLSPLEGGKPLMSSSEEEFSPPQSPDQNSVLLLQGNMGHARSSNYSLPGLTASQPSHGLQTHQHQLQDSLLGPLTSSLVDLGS
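Compounds are tested against tagged Six1 and Eya2 proteins bridged by glutathione donor and nickel acceptor beads; after a one-hour incubation at 37 °C without light, AlphaScreen emission is recorded.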
p53 reactivator = qHTS assay for re-activators of p53 using a Luc reporter. AID 504706, 2011. Potency, µM (top dose mostly 92.2 µM), for inactives: at the top dose activity change, positive = activation, usual class: activators. H1299 p53-A138V BP100-luciferase reporter, luminescence, 24 h. 320,000 compounds, 0.063% hits; also: potency is read from the fitted curve at half-maximal effect; % of control where 0% means no effect; nearly all actives have a fitted effect of over 45% in size
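H1299 (p53-null), stable ts p53-A138V + BP100-Luc; 1000 cells/well, Opti-MEM/10% FBS; cpd 4 pt, 1:5; 24 h, 37 deg C, 5% CO2; detection reagent 10 min RT; luminescence.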
CtBP-E1A blk = qHTS Assay for Inhibitors of the CtBP/E1A Interaction; 340,000 compounds, 0.49% hits; activity change, % (concentration not given with the values); AlphaScreen GST-E1A/His-CtBP binding, 1536-well; active compounds read low; CtBP / adenovirus E1A interaction (AlphaScreen); in the data active = activity change below about -65%; inconclusive = mostly about -30% to -63%; also: % is scaled to controls: 0 for no effect and ±100 for the full control effect
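Steps: dispense buffer (Tris pH 8.0, NaCl 300 mM, TCEP 1 mM, BSA, Tween 20); add 5X protein mix (GST-E1A, His-CtBP, 125 nM each); pin 23 nL compound; 2 h at 37 °C, dark; add 5X beads (50 ug/mL); 1 h; read.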
RORgamma inh = qHTS for inhibitors of ROR gamma transcriptional activity; Nuclear receptor ROR-gamma (Mus musculus), P51450; Drosophila S2 Gal4-RORgamma UAS-luciferase reporter, 20 h; Potency, µM (doses to about 53.6 µM), without a hit: at the highest dose activity change, negative = inhibition, most hits filed as inhibitors; 310,000 compounds, 5.4% hits; also: potency is read from the fitted curve at half-maximal effect; % is scaled to controls: 0 for no effect and ±100 for the full control effect; nearly all actives have a fitted effect of over 60% in size
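Stable Schneider cell line, Gal4 DNA-binding domain fused to ROR gamma, UAS-luciferase. Cmpd 1 hr RT → CuSO4 700 uM final → 20 hr RT → luciferase reagent 10 min → luminescence.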
Starred values were filed as active, the others as inactive; ? = inconclusive; · = no result shown; [ ] = remark or other dose. Unless noted, calls follow the shape of the dose curve; as a rule, active = well fitted curve in the direction sought with a large enough effect; inconclusive = small, poorly fitted or top-dose-only effect, or another doubt; inactive = no such curve, though single readings can be large; an effect the other way counts as inactive or inconclusive.

SMILES	Gal4-VP16 FLuc	Six1-Eya2 blk	p53 reactivator	CtBP-E1A blk	RORgamma inh
COC(=O)[C@@]1(Cc2ccc(OC)cc2)[C@H]2c3cc(C(=O)N(C)C)n(Cc4ccc(C(F)(F)F)nc4)c3C[C@H]2CN1C(=O)c1ccccc1	-3.2%	·	·	·	?
Cc1cccc(N2CCN(S(=O)(=O)c3ccc4c(c3)CCCN4C(=O)C3CCC3)CC2C)c1 (stereo not drawn)	1.6%	-19.8	-2.1%	2.8	18.6%
Cc1cc(C(=O)NC(=S)Nc2ccccc2N2CCOCC2)ccc1[N+](=O)[O-]	14.1µM*	?	-8.4%	-6.6	2.82µM*
O=C(COC(=O)CN1C(=O)C(=O)c2ccccc21)OCN1C(=O)c2ccccc2C1=O	3.0%	6.5	7.7%	5.7	-13.2%
Cc1ccc(-c2cnc(NC(=O)CCC(=O)N3CCCCC3)n2C)cc1	7.94µM*	-1.5	-1.3%	-1.7	3.55µM*
CCCCN(CC)c1nc(-c2ccncc2)nc2ccccc12	6.4%	23.6	0.7%	25.7	-2.8%
COc1cc(/C=N/N=C(\N)c2nonc2N)ccc1O	28.4%	-26.4	19.7%	-14.2	-2.7%
O=C(CSc1ncccc1C(=O)O)c1cccc(C(F)(F)F)c1	2.1%	18.0	-2.9%	-4.6	7.5%
O=c1oc2ccccc2c(O)c1Sc1c(O)c2ccccc2oc1=O	·	-73.6*	·	-83.4*	·
O=C(NC(=S)Nc1ccccc1N1CCCC1)c1cccc(F)c1	7.94µM*	?	2.1%	·	3.16µM*
Clc1nc2ccccc2cc1/C=N/Nc1nc2ccccc2[nH]1	-44.4%	-3.5	?	2.9	-33.3%[10 µM]
Cc1ccc(C(=O)N/C(=C/c2ccco2)C(=O)NCCc2c[nH]c3ccccc23)cc1	2.1%	-11.6	6.8%	-25.3	?
O=c1c(-c2ccc(F)cc2)nc2cnc(N3CCNCC3)nc2n1C1CC1	-4.9%	·	·	·	-16.8%
Cc1ccc(C2=NC3(CCCCCC3)NC2=S)cc1	2.24µM*	2.1	5.3%	3.5	1.41µM*
COc1ccccc1C1C2=C(N=C3SCC(=O)N31)c1ccccc1CC2 (stereo not drawn)	-8.9%	4.8	?	-3.8	11.2µM*
CCc1ccc(/C=N/NC(=S)NCCc2ccccc2)cc1	?	-2.5	2.3%	0.1	14.1µM*
CC(c1ccc(F)cc1)n1c(-c2cccs2)n[nH]c1=S (stereo not drawn)	10µM*	2.1	9.9%	-0.1	2.82µM*
COc1ccc(/C=N/Nc2nc(Nc3ccccc3)nc(N3CCCCC3)n2)cc1OC	-13.4%	-13.8	4.6%	-6.0	9.6%
COc1ccc(/C=C/C(=O)NC(=S)Nc2ccc(C(=O)O)cc2)cc1	-3.9%	-4.5	-12.1%	-0.6	2.2%
CC(Sc1nnc(CNc2cccc3ccccc23)n1-c1ccccc1)C(=O)N/N=C/c1ccco1 (stereo not drawn)	1.1%	0.2	-0.5%	-3.1	1.0%
O=C(Nc1ccon1)Nc1cccc(Cl)c1Cl	29.7%	6.7	-4.8%	3.5	34.5%
Cc1cc(-c2n[nH]c(=S)o2)c(C)n1-c1ccccc1	?	-6.9	?	4.1	12.6µM*
Cc1ccc(C(=O)/C=C2/NC(=O)CS2)cc1	?	-1.6	17.7%	-0.9	?
O=C(N/N=C1/CCCc2ccccc21)c1cc([N+](=O)[O-])cc([N+](=O)[O-])c1	3.0%	·	-0.9%	·	11.2µM*
Cc1cc([N+](=O)[O-])ccc1N=Nc1c(N)[nH]n(-c2ccccc2)c1=O	-2.7%	-14.7	6.0%	-2.1	18.1%
SMILES	Gal4-VP16 FLuc	Six1-Eya2 blk	p53 reactivator	CtBP-E1A blk	RORgamma inh
CCOC(=O)C1CCCN(C2=C(NS(=O)(=O)c3ccc(Br)cc3)C(=O)c3ccccc3C2=O)C1 (stereo not drawn)	-13.5%	-71.3*	15.6%	·	-17.0%
O=C1C(Cc2ccccc2)NC(=S)N1Cc1ccccc1 (stereo not drawn)	-20.9%	-1.0	-1.6%	·	12.6µM*
CC(c1ccccc1F)n1cc(C(=O)NCCCc2nc3ccccc3[nH]2)nn1 (stereo not drawn)	-6.1%	11.1	2.8%	-2.0	7.7%
Cc1cccc2c1-c1sc(C(=O)N3CCCCC3)cc1CO2	?	13.9	·	18.7	10µM*
CC(=O)Nc1nc2ccccc2n1CCN1CCOCC1	-12.0%	4.7	1.6%	5.8	?
Cc1cc(C)nc(Nc2n[nH]c(-c3ccc(C(C)(C)C)cc3)n2)n1	4.6%	-3.6	5.6%	-0.5	10µM*
Cc1ccc(OCCCCn2ccnc2)c(Cl)c1	?	-4.1	21.0%	-6.4	11.2µM*
CCOc1ccc2nc3cc(N=Nc4ccc(N)nc4N)ccc3c(N)c2c1	·	?	·	-76.1*	·
CC1NC(=O)c2cccnc2-n2c1nc1ccccc1c2=O (stereo not drawn)	·	1.0	·	-20.1	·
CC(C)(CNC(=O)c1ccc(Br)o1)CNC(=O)c1ccc(Br)o1	·	1.5	·	1.5	·
CN(C)c1ncc2ncc(=O)n(Cc3cccs3)c2n1	-6.2%	·	·	·	?
CC(=NNC(=S)N1CCCCCC1)c1cccc2cccnc12	·	?	·	-89.7*	·
O=S(=O)(/N=C(/Nc1ccc(F)cc1F)c1ccccc1)c1ccc(Br)cc1	-1.5%	·	6.0%	·	-1.4%
Cc1cc(C)cc(NC(=S)NC(=O)C2CC2)c1	6.31µM*	3.4	-7.8%	-0.1	7.08µM*
COc1ccc(C(=O)NNC(=O)c2ccc(C(C)(C)C)cc2)cc1	-5.6%	31.7	-1.4%	1.9	2.1%
CCCCNc1nc(C)nc2c1nc(-c1ccccc1)n2C(C)CCCN(CC)CC (stereo not drawn)	-12.9%	·	·	·	-27.5%
COc1ccc(Cl)cc1-c1n[nH]c(=S)n1C1CCCCC1	7.94µM*	-1.5	-9.8%	-2.5	3.98µM*
COc1ccccc1/C=C/C=N/n1c(-c2ccc(F)cc2)n[nH]c1=S	-7.8%	-12.7	2.3%	-0.5	2µM*
O=C(NC(=S)Nc1ccccc1N1CCOCC1)c1ccc(-c2ccccc2F)o1	-8.7%	-26.1	-0.7%	4.3	2.82µM*
COc1ccc(C(=O)OC/C(O)=C(\C#N)c2nc3ccccc3[nH]2)cc1S(=O)(=O)N1CCOCC1	-10.2%	?	-7.5%	?	12.6µM*
N#Cc1ccc(NC(=S)NC(=O)C2CCCCC2)cc1	·	0.0	8.9%	4.0	·
O=c1c2ccccc2nc(SCc2ccccc2)n1Cc1ccco1	-24.6%	-0.1	2.7%	9.4	38.0%
CCCOC(=O)c1ccc(OCC(O)Cn2c(C)nc3ccccc32)cc1 (stereo not drawn)	3.16µM*	4.6	-2.8%	1.8	?
O=c1[nH]c(N2CCCCC2)nc2ncn(Cc3ccccc3)c12	-1.9%	5.0	0.9%	6.4	36.5%
O=c1c2c(nc3c(-c4ccc(Cl)cc4)c[nH]n13)CCCC2	6.31µM*	-22.2	7.8%	-26.5	2.24µM*
